This is a sample that favours compounds with a hit; in the whole collection about 1.1% have one here.
Exocytosis inh – lytic granule exocytosis inhibition | TALL-104 LAMP-1 surface exposure, flow cytometry; cells stimulated with thapsigargin and PMA | inhibition, % at 10 µM | 0.66% of 360,000 active;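 active means inhibition above about 55%, limit read from the data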
VLA-4 inh – inhibition in a human VLA-4 binding assay | P13612 | VLA-4 expressing cells, ligand binding flow cytometry | inhibition, % (about 7 µM as worked out from the volumes in the protocol) | 0.2% of 330,000 active | AID 2557; in the data active means inhibition above about 50%
ABCB6 inh 2 – human ABCB6 transporter inhibition | Q9NP58 | K562-ABCB6 porphyrin accumulation, flow cytometry, 1 h; hits give low values | fluorescence ratio to DMSO, % at 10 µM | 0.19% of 360,000 active | AID 602162;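 active means fluorescence ratio to DMSO below 75%, the collection mean minus 3 SD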;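 further: signal is porphyrin accumulated inside mitochondria; 100% equals median channel fluorescence of DMSO control wells; lower ratio means ABCB6 inhibition with less porphyrin fluorescence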
CaV13 FRET inh – Primary screen for inhibitors of IQ motif and Ca2+-dependent inactivation inhibitor domain binding in CACNA1D, Förster resonance energy transfer in living cells, …; HEK cells, CFP/YFP FRET ICDI-IQ, plate reader, 10 min; percent FRET-ratio fall versus neutral wells; inhibition, % at 12.3 µM; 0.098% of 340,000 active; AID 743397;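 active means mean replicate inhibition of at least 30% and at least 1% of replicates passing that level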;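 further: 0% = median of the neutral control wells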
* = called active by the depositor; · = no result shown; + = active, no number; ! = repeats disagree.

SMILES	Exocytosis inh	VLA-4 inh	ABCB6 inh 2	CaV13 FRET inh
CC1(C)CC(=O)C(=Cc2cn(-c3ccccc3)nc2-c2ccccc2)C(=O)C1	55.9*	8.0	95.0	-4.1
N#Cc1ccccc1S(=O)(=O)N1CCN(C(=O)c2cc3c(s2)CCC3)CC1	-1.4	·	98.0	-6.0
Cc1nnc(N2C(=O)c3cccc4c([N+](=O)[O-])ccc(c34)C2=O)s1	85.9*	-29.9	124.0	-19.5
CC(C)C[C@H](NC(=O)c1nccs1)C(=O)N1CCC[C@H]1C(=O)NCc1ccccc1	·	·	·	-9.6
O=C(Cc1c[nH]c2ccccc12)Nc1ccc(Nc2cccnc2)c(-c2ccc(F)c(F)c2)c1	·	·	·	-11.0
CCOC(=O)CS(=O)(=O)c1nc(-c2ccc(F)cc2)cc(C(F)(F)F)n1	95.8*	19.3	84.0	·
O=C1/C(=C\c2ccc(Cl)c(Cl)c2)CN(C(=O)CCN2CCOCC2)C/C1=C/c1ccc(Cl)c(Cl)c1	65.3*	·	97.0	-9.7
CC(=O)N1CCN(c2ccc(N3CCN(C(C)=O)[C@@H](C)C3)c(C)c2)[C@H](C)C1	·	·	·	-9.3
Cc1nn(S(=O)(=O)c2ccc(C(C)C)cc2)c(C)c1S(=O)(=O)N1CCOCC1	-13.9	5.4	104.0	-6.4
O=Nc1c(-c2cccc([N+](=O)[O-])c2)nc2ncccn12	74.3*	-0.3	105.0	-9.5
COC(=O)c1ccc(C2C(C#N)=C(N)Oc3cc(O)ccc32)cc1 (stereo not given)	-7.1	-12.0	99.0	-11.1
CCOC(=O)c1ccc(NC(=O)c2cccc3c2C(=O)N(CC2CCCO2)C3)cc1 (stereo not given)	6.7	-18.1	97.0	-2.7
CCNc1nc2nc3ccc(C)cn3c(=O)c2cc1C(=O)NCC1CCCO1 (stereo not given)	0.8	-11.1	101.0	+
CCN(c1ccccc1)S(=O)(=O)c1ccc(OC)c(NC(=O)CN(C)C)c1	-1.5	-1.2	100.0	+
CCOc1ccc(C2C(C#N)=C(N)Oc3cc(O)ccc32)cc1OCC (stereo not given)	34.7	9.3	96.0	57.7*
COc1cc(NC(=O)CCc2nnc3ccc(N4CCC(C)CC4)nn23)cc(OC)c1	-2.7	0.4	101.0	-6.9
CCOC(=O)c1cnc2c3c(noc13)CCC2	·	·	·	-4.8
CCN(CC)CCC(=O)Nc1cccc2c1C(=O)c1ccccc1C2=O	56.4*	-6.9	100.0	-26.6
O=[N+]([O-])c1ccc(Cl)c(C2Nc3cccc4cccc(c34)N2)c1	55.6*	31.3	99.0	-4.8
COC(=O)C1=CN(Cc2ccc(OC)c(OC)c2)C=C(C(=O)OC)C1c1cccc(OC)c1OC	2.2	-5.9	101.0	3.1
C=CCN1C(=O)c2n[nH]c(C(C)C)c2C1c1ccc(C)cc1 (stereo not given)	·	·	·	-3.2
O=C(c1cc(-c2ccccc2)nc2ccccc12)N1CCN(C2CCS(=O)(=O)C2)CC1 (stereo not given)	1.4	6.3	100.0	-2.1
Cc1cc(OCc2cn3cccnc3n2)ccc1Cl	-2.9	15.2	100.0	-5.2
COc1ccc(CN2C(=O)C(C)Nc3ncnc(N4CCN(c5ccccc5)CC4)c32)cc1 (stereo not given)	15.3	11.9	98.0	63.0*!
Cc1ccnc(N2C(=O)c3cccc4c([N+](=O)[O-])ccc(c34)C2=O)c1	77.3*	-122.1	177.0	-7.3
COC(=O)c1cc2c(c3c4cc(OC)ccc4n(S(=O)(=O)c4ccccc4)c13)C(=O)N(Cc1ccc(C(F)(F)F)cc1)C2	·	·	·	-4.3
O=[N+]([O-])c1ccc(Nc2ccccc2)c2nonc12	0.5	-2.6	99.0	-21.1
CCN(CC)CCCNc1nc(C)cc(COC)c1C#N	-1.0	4.3	87.0	44.5*
CC(=O)c1cccc(-c2ccnc3c2CC(C(=O)NCc2ccc(F)c(F)c2)O3)c1 (stereo not given)	6.7	·	96.0	43.7*
C/C(C=O)=C/c1ccccc1	-1.3	6.3	107.0	·

Screens from PubChem.
